This is an account of results in PubChem BioAssay AID709 (SRMLSC, 2007).

The whole screen tested about 65,000 compounds, of which about 3,600 (5.5%) were called active.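 How the source made its calls: active means at 10 µM, mean starting fluorescence two-fold or more over control wells; inactive means the rest.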 Only a selection was taken, and actives are over-represented in it overall.

The test is described as follows: intrinsic fluorescence of library compounds, ex339/em460 – biochemical, MLSMR library, data from DPM-DC assay, artefact control, profiling panel (AID 709).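 Further: signal is the first read of a kinetic run.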 The note with it: compound autofluorescence, ex339/em460 nm, NADH buffer; at 10 µM; active compounds read high; 1 = no-compound wells, NADH background.
`CCOc1ccc(-n2c(SC(C)C(=O)OC)nc3c(c2=O)SCC3)cc1` (stereo unspecified): the fluorescence fold increase was 1.06 (inactive).

As for `COc1ccc(-n2nc3c(c2NC(=O)Cc2cccc(C)c2)CS(=O)C3)cc1` (stereo unspecified), the fluorescence fold increase is 1.15 (inactive).

As to `Nc1ncc(-c2cc3ccccc3oc2=O)s1`, the fluorescence fold increase is 1.43 (inactive).

Take `Cc1cc(NC(=O)c2cnn3cccnc23)n(-c2ccccc2)n1`: the fluorescence fold increase is 1.13 (inactive).

Take `CN(C)c1nc2n(c(=O)n1)CCO2`: the fluorescence fold increase was 1.07 (inactive).

As for `CCOC(=O)c1cc2n(c1N)-c1ccccc1C2=O`, the fluorescence fold increase is 1.16 (inactive).

In the case of `O=C(CS(=O)(=O)Cc1ccccc1)Nc1cccnc1`, the fluorescence fold increase was 1.1 (inactive).

For `Cc1cc(C)n2nc(C(=O)Oc3ccc4c(c3)OCO4)nc2n1`, the fluorescence fold increase is 1.15 (inactive).

Regarding `CCOc1cc(-c2nc3cc(C)ccn3c2NCC2CCCO2)ccc1O` (stereo unspecified), the fluorescence fold increase was 3.63 (active).

Consider `Cc1ccc2c(c1)c1ncn(CCC3=CCCCC3)c(=O)c1n2C`, for which the fluorescence fold increase is 2.08 (active).

As to `O=C(NCc1ccco1)C1CCCN(S(=O)(=O)c2cnc[nH]2)C1` (stereo unspecified), the fluorescence fold increase is 1.08 (inactive).

For the molecule `CCC1CCCCN1C(=O)Nc1cccc(NC(=O)N2CCCCC2CC)c1` (stereo unspecified), the fluorescence fold increase is 1.13 (inactive).

With `CCOC(=O)c1cnc(-n2nc(C)cc2C)nc1-n1nc(C)cc1C`, the fluorescence fold increase is 1.13 (inactive).

Consider `O=C(O)C1CCN1C1CCCCC1` (stereo unspecified), for which the fluorescence fold increase was 0.88 (inactive).

On to `Cc1ccc(C)c(NC(=O)CSc2nnc(Cc3cccn3C)n2-c2ccc(F)cc2)c1`, for which the fluorescence fold increase is 1.08 (inactive).

For the molecule `Cc1ccc(-n2nc3cc(Cl)c(NC(=O)c4ccco4)cc3n2)cc1`, the fluorescence fold increase was 1.84 (inactive).

For `COc1ccc(-c2ccc(-c3noc(-c4ccncc4)n3)c(OC)n2)cc1`, the fluorescence fold increase was 3 (active).

As for `CCOC(=O)C1=C(C)N=c2s/c(=C\C(=O)OC)c(=O)n2C1c1ccc(OC)cc1` (stereo unspecified), the fluorescence fold increase is 1.08 (inactive).

Consider `CCN(CC(=O)NC(C)C)C(=O)CCNC(=O)c1ccc(Cl)cc1`, for which the fluorescence fold increase was 1.13 (inactive).

In the case of `Cc1nc2c(c(=O)n1Cc1ccco1)c1nc3ccccc3nc1n2Cc1ccccc1`, the fluorescence fold increase is 2.65 (active).

In the case of `Cc1cc(NCc2ccco2)n2c(nc3ccccc32)c1C#N`, the fluorescence fold increase was 2.23 (active).

Take `CCOc1cccc(NC(=O)C2CCCN(S(=O)(=O)c3ccc(OC)cc3)C2)c1` (stereo unspecified): the fluorescence fold increase is 1.02 (inactive).

As to `COc1ccc(C(=O)Nc2cccnc2)cc1C(=O)Nc1cccnc1`, the fluorescence fold increase is 1.05 (inactive).

As to `CCOc1nc(-c2ccc(OC)cc2)ccc1-c1noc(-c2cc(OC)c(OC)c(OC)c2)n1`, the fluorescence fold increase was 3.92 (active).

`CCN(CC)Cc1c(C(=O)OC)nnn1-c1nonc1N`: the fluorescence fold increase was 1.05 (inactive).

With `Cc1cc(C)n(-c2nc(SCC(=O)N3CCCC3)c3c4c(sc3n2)CCCC4)n1`, the fluorescence fold increase is 1.3 (inactive).

For `CCOc1ccc(CNC(=O)C2CCC(=O)N2C2CCCC2)cc1OC` (stereo unspecified), the fluorescence fold increase was 1.07 (inactive).

`COc1ccc(-c2noc(COc3ccc(Cl)c(C)c3)n2)cc1`: the fluorescence fold increase is 1.02 (inactive).

`C1=C(CCNc2ncnc3c2cnn3-c2ccccc2)CCCC1`: the fluorescence fold increase was 1.05 (inactive).

Take `COc1ccc(N2CCN(C(=O)CSc3ncnc4c3cnn4-c3ccc(OC)cc3)CC2)cc1`: the fluorescence fold increase was 1.23 (inactive).

In the case of `CCOC(=O)N1CCN(S(=O)(=O)c2cc3c(cc2C)NC(=O)CO3)CC1`, the fluorescence fold increase is 1.11 (inactive).

Take `CCCCNc1nc2ccccc2nc1NS(=O)(=O)c1cccs1`: the fluorescence fold increase is 1.35 (inactive).

For `Cc1c(C(=O)OCC(=O)N(CCC#N)c2ccccc2)oc2c1ccc1ccccc12`, the fluorescence fold increase is 2.16 (active).

Consider `O=c1[nH]c(-c2cccs2)nc2ccccc12`, for which the fluorescence fold increase was 1.17 (inactive).

For `COCCn1nnnc1CN1CCC(NC(=O)Nc2cccc(OC)c2)CC1`, the fluorescence fold increase was 1.05 (inactive).

Take `CN(C)CCCn1c(N)c(C#N)c2nc(C#N)c(C#N)nc21`: the fluorescence fold increase is 3.35 (active).

For the molecule `Cc1ccc2[nH]c(=O)c(COC(=O)c3ccccn3)cc2c1`, the fluorescence fold increase was 1.42 (inactive).

As for `Cc1ccccc1CSc1nnc(-c2ccccn2)n1N`, the fluorescence fold increase was 1.08 (inactive).

With `CC(=O)O[C@]1(C(C)=O)CC[C@H]2[C@@H]3C=C(C)C4=CC(=O)CC[C@]4(C)[C@H]3CC[C@@]21C`, the fluorescence fold increase was 1 (inactive).

`CCNC(=O)CN(c1ccc(C)cc1)S(=O)(=O)c1ccc(SC)cc1`: the fluorescence fold increase was 1.06 (inactive).

As to `CN1CCc2c(sc3c2c(NCc2ccco2)nc2nnnn23)C1`, the fluorescence fold increase was 2.08 (active).

Turning to `Cc1ccc(Cn2c(C)nc3c(c2=O)c2nc4ccccc4nc2n3Cc2ccco2)cc1`, the fluorescence fold increase was 2.34 (active).

With `Cc1ccc2c(c1)c1ncnc(N3CCc4ccccc4C3)c1n2C`, the fluorescence fold increase is 3.33 (active).

For the molecule `O=C(Cn1nnc(-c2ccc3c(c2)OCO3)n1)NCc1ccco1`, the fluorescence fold increase is 1.15 (inactive).

As for `Cc1nc(NCCN)c(C#N)c2c1COC(C)(C)C2`, the fluorescence fold increase is 1.92 (inactive).

As to `CCN(CC)c1ccc2cc(C(=O)O)c(=O)oc2c1`, the fluorescence fold increase was 2.71 (active).

As to `Cc1nn(Cc2ccccc2)c(Cl)c1C(=O)OC1CCOC1=O` (stereo unspecified), the fluorescence fold increase is 1.07 (inactive).

Turning to `CCOc1ccc2nc(NCCNS(=O)(=O)c3ccccc3)c(C#N)cc2c1`, the fluorescence fold increase was 3.3 (active).

Take `CCOC(=O)CSC1=C(C#N)C(c2sccc2C)CC(=O)N1` (stereo unspecified): the fluorescence fold increase was 1.13 (inactive).

On to `Cc1ccc(OCC(=O)Nc2ccc(-c3nc4ncccc4o3)cc2)cc1`, for which the fluorescence fold increase is 3.7 (active).

As to `CCCC(=O)NC(C)C(c1cccs1)N1CCN(c2ccccc2)CC1` (stereo unspecified), the fluorescence fold increase is 0.99 (inactive).

With `CCCNc1ncnc2sc(C)c(C)c12`, the fluorescence fold increase is 1.15 (inactive).

In the case of `C=CCn1c(C)cc(C(=O)CN2C(=O)c3ccccc3C2=O)c1C`, the fluorescence fold increase was 1.04 (inactive).

Take `COc1ccc(-n2c(SC)nc(O)cc2=O)cc1`: the fluorescence fold increase was 1.1 (inactive).

Turning to `CCC(CC)c1nnc(NS(=O)(=O)Cc2ccccc2)s1`, the fluorescence fold increase is 1.09 (inactive).

In the case of `O=C(O)Cc1ccc(NC(=O)C2CCCCC2C(=O)O)cc1` (stereo unspecified), the fluorescence fold increase was 1.09 (inactive).

`CCNCc1cc2cc(C)ccc2[nH]c1=O`: the fluorescence fold increase was 1.39 (inactive).

With `O=C(Nc1ccccc1)Nc1ccccc1C(=O)NCc1ccco1`, the fluorescence fold increase was 1.65 (inactive).

Turning to `CCOc1ccccc1-n1c(SCC(=O)N2CCCC2)nnc1-c1ccoc1C`, the fluorescence fold increase was 1.07 (inactive).

As for `Clc1cccc(-c2nc3nc4ccccc4nc3n2Cc2ccco2)c1`, the fluorescence fold increase was 1.65 (inactive).

For `O=C(NCc1ccc(Cl)c(Cl)c1)c1cccnc1`, the fluorescence fold increase is 0.91 (inactive).

As to `O=C(Cn1c(=S)nc2ccccn21)N1CCc2ccccc2C1`, the fluorescence fold increase was 1.17 (inactive).

For the molecule `CC(=O)Nc1cccc(-c2cnc3ccccc3n2)c1`, the fluorescence fold increase was 1.09 (inactive).

Take `CCCCC(=O)N1CC2(C)CN(C(=O)CCCC)CC(C)(C1)C2=O`: the fluorescence fold increase was 1.09 (inactive).

Turning to `COc1ccc(CCNC(=O)c2ccc3c(c2)NC(=O)C(N2CCOCC2)S3)cc1OC` (stereo unspecified), the fluorescence fold increase was 1.05 (inactive).

In the case of `COCCNC(=O)CSc1nc2c(n1-c1ccccc1)CCCC2`, the fluorescence fold increase was 1.16 (inactive).
